# From PubChem BioAssay AID1458 (National Center for Advancing Translational Sciences (NCATS), 2008)
# Hit rate of the full screen: of about 210,000 compounds, about 5,900 (2.8%) were called active. Roughly 5% stayed inconclusive and do not appear here. The entries come from a sample that favours actives as a whole. Unmarked numbers belong to inactive results. The call rests on the fitted dose curve; in most records, active means well fitted activation curve with a large enough effect; inconclusive means small, poorly fitted or top-dose-only effect; inactive means no such curve, though single readings can be large or run the other way.
# Experiment: qHTS Assay for Enhancers of SMN2 Splice Variant Expression; further: nearly all actives have a fitted effect of over 55% in size; on activity change, positive = activation: % of control where 0% means no effect
# Conditions: HEK293 SMN2-luciferase splicing reporter, luminescence, 30-36 h; series mostly up to 46.1 µM; activity change, positive = activation: at the top concentration
# Procedure, shortened: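 HEK293 cells carry an SMN2 […]–luciferase reporter in which exon 7 inclusion puts luciferase in frame. Cells were plated 10-12 h before compound addition, then incubated 30-36 h at 37C. ONE-Glo luminescence was read; sodium butyrate at 4.5 mM final served as control.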
# Potency means the concentration at half of the fitted maximal effect.
Structure (SMILES),"activity change, positive = activation",Potency
CCCC(=O)Nc1cccc(-c2cn3ccsc3n2)c1,5.02%,–
COc1ccc(C2=NOC3(CC(=O)N(c4ccc(C)cc4)C3=O)C2)cc1 (stereo not drawn),-1.53%,–
CCCCOC(=O)CSc1ncnc2sc3c(c12)CCC(C)C3 (stereo not drawn),2.8%,–
C/C(=N/NC(=O)CCc1ccccc1)c1ccco1,-2.85%,–
O=C(NNc1ncnc2c1cnn2-c1ccccc1)c1ccco1,-26.9%,–
O=C(c1ccc2c(c1)N(Cc1ccccc1F)C(=O)c1ccccc1S2(=O)=O)N1CCOCC1,8.82%,–
Cc1ccc(NC(=O)CN2C(=O)CC(C)Sc3ccccc32)c(C)c1 (stereo not drawn),-2.75%,–
Cc1cc(C)cc(NC(c2nnc(-c3cccc(F)c3)o2)c2ccc(F)cc2Cl)c1 (stereo not drawn),-3.55%,–
O=C(Nc1cccc(Cl)c1N1CCOCC1)c1ccc2c(c1)OCCO2,-0.872%,–
CC(=O)Nc1ccn(Cc2c(F)cccc2Cl)n1,1.25%,–
Cc1cc2n(n1)C(c1cc(C(C)(C)C)c(O)cc1O)Nc1ccccc1-2 (stereo not drawn),-2.87%,–
Cc1ccccc1Nc1nc(N)nc(CN2CCN(c3ccccn3)CC2)n1,-2.5%,–
CCN(CC)c1cc(NC2CCCCC2)c2c3c(onc13)-c1ccccc1C2=O,-17.3%,–
COc1ccc(OC)c(NC(=O)C2CCN(S(=O)(=O)c3ccc(C)cc3)CC2)c1,-5.72%,–
O=C(NC1CCCC1)c1ccc(Br)s1,-8.19%,–
COc1ccc(-c2cc(C(F)(F)F)nc(SCC(=O)N(C)Cc3ccccc3)n2)cc1OC,-25.9%,–
CCOc1ccc(Nc2c(S(=O)(=O)c3ccccc3)cnc3ccccc23)cc1,-35.9%,–
Cc1cc(-c2csc(N)n2)c(C)n1-c1ccccc1,–,12.6 µM (active)
COc1cccc(CNC(=O)CCC(=O)N2CC3CCCN3c3ccccc32)c1 (stereo not drawn),5.39%,–
Cc1ccc(CNC(=O)CCc2c(C)nc3nc(CNC(=O)OC(C)(C)C)nn3c2C)cc1,-8.75%,–
S=c1[nH]nc(-c2cccnc2)n1/N=C/C(Cl)=C\c1ccccc1,–,12.6 µM (active)
CCOCCCNC(=O)c1cn(CC)c2ccc(S(=O)(=O)N3CCc4ccccc4C3)cc2c1=O,-7.64%,–
O=C(c1cc(-c2cccs2)on1)N1CCCCC1,–,14.1 µM (active)
Cc1cc(NC(=O)Nc2ccccc2[N+](=O)[O-])no1,17.6%,–
CCOC(=O)c1ccc(NC(=O)CCn2c(=O)oc3ccccc32)cc1,-14.6%,–
COc1ccc(-n2c(C)nc3c(cnn3-c3ccc(F)cc3)c2=O)cc1,-9.72%,–

Structure (SMILES),"activity change, positive = activation",Potency
CCOC(=O)c1c(NC(=O)c2cc(CC)on2)sc(C(C)=O)c1C,9.96%,–
COc1cc2[nH]c(=O)n(Cc3ccc(C(=O)NCc4ccc(C)cc4)cc3)c(=O)c2cc1OC,12.5%,–
CCCCOc1ccc(C(=O)NCc2ccco2)cc1,-27%,–
CC(C)CNC(=O)C(=O)Nc1ccc(N(C)C)cc1,–,11.2 µM (active)
O=C(O)c1cccc(N=NN2CCCCCC2)c1,–,0.631 µM (active)
Cc1ccc(C)c(Cn2c(C(=O)O)c(CNCc3cccs3)c3ccccc32)c1,-7.69%,–
CCOc1ccc(/C=N/Nc2nncc(-c3ccccc3)n2)cc1OC,-7.07%,–
COc1ccc(/C=C/C(=O)Nc2ccc(C34CC5CC(CC(O)(C5)C3)C4)cc2)cc1OC,–,12.6 µM (active)
Cn1nnc2cc(C(=O)NCCC3=CCCCC3)ccc21,–,11.2 µM (active)
COc1cc(/C=C/CO)cc(OC)c1O[C@@H]1O[C@H](CO)[C@@H](O)[C@H](O)[C@H]1O,11%,–
COCCNc1nc(N)c([N+](=O)[O-])c(NCCO)n1,19.4%,–
O=c1oc2ccccc2cc1-c1cn(-c2ccccc2)c(=S)[nH]1,-69.9%,–
Cc1ccc(-c2nc(CS(=O)(=O)CC(=O)NCc3ccccc3Cl)c(C)o2)cc1,5.89%,–
CCOc1ccc2oc(=O)cc(CN3CCN(C(=O)c4ccc(F)cc4)CC3)c2c1,-15.9%,–
COc1ccc(N2CCN(c3cc(C)nc4nncn34)CC2)cc1,-15.9%,–
Cc1nn(C)cc1C(=O)NNC(=S)Nc1ccc(Cl)cc1,8.55%,–
COc1ccc(C(=O)N/N=c2\oc3ccccc3cc2C(N)=O)cc1,-10.2%,–
COc1ccc(CCNc2nc3c(-c4cccc(F)c4)nnn3c3ccccc23)cc1OC,-4.52%,–
CCCCCn1c(CCCNC(=O)c2ccccc2OC)nc2ccccc21,-46.9%,–
COc1ccc2nc(SCc3ccccc3)nc(C)c2c1,–,11.2 µM (active)
O=C(O)Cc1ccc(NC(=O)c2cccs2)cc1,-4.84%,–
Cc1cccc(C(C)C)c1NC(=O)C(NS(=O)(=O)c1cccc2nsnc12)c1ccccc1 (stereo not drawn),-1.11%,–
CC(C)c1ccc(NC(=O)NC2CCCCC2)cc1,–,11.2 µM (active)
CCOc1ccc(S(=O)(=O)c2cn(Cc3ccccc3)c3ccc(OCC)cc3c2=O)cc1,1.43%,–
CSc1ccccc1-c1nnc(-c2ccc(Cl)cc2)o1,–,14.1 µM (active)
CCc1ccc(C2CC(=O)c3c([nH]c(C(=O)OCc4ccc(C)cc4)c3C)C2)cc1 (stereo not drawn),6.39%,–

Structure (SMILES),"activity change, positive = activation",Potency
COc1cccc(-c2nc3cc(C)ccc3o2)c1,–,11.2 µM (active)
O=C(Nc1cccnc1Cl)c1cc(-c2cccc(Cl)c2)on1,10.1%,–
COc1cccc(C(=O)Nc2nc3ccc(S(C)(=O)=O)cc3s2)c1,18%,–
Cc1ccc(-c2cn3cc(C)ccc3n2)cc1,-85.6%,–
CCN(CC)S(=O)(=O)c1ccc2c(c1)c(=O)c(C(=O)N1CCN(c3cccc(Cl)c3)CC1)cn2C,-7.2%,–
COC(=O)N1C(/C=C/C=C/c2ccc(OC)cc2)=Cc2ccccc2C1CC(C)=O (stereo not drawn),-7.94% [at 9.22 µM],–
O=C(NC1CC1)c1ccc(-c2ccccc2)cc1,–,11.2 µM (active)
COc1ccc(NC(=O)c2ccc3oc(=O)c(S(=O)(=O)c4ccc(F)cc4)cc3c2)c(OC)c1,1.42%,–
COc1ccc(CCNC(=O)c2cc(=O)c3c(C)cc(C)cc3o2)cc1OC,3.1%,–
CCn1c2ccccc2c2cc(NC(=O)COc3ccc(C)cc3C)ccc21,-3.35%,–
COc1ccc(/C=C/C(=O)Nc2ccc3c(c2)OCCO3)cc1OC,-4.17%,–
Nc1ccc(C(=O)NCc2ccccc2)cc1,11%,–
Cc1ccccc1NC(=O)Cn1c(=O)n(CCc2ccccc2)c(=O)c2ccccc21,-3.15%,–
CCN(C(=O)c1sc2cc(OC)ccc2c1Cl)c1ccccc1,-48.3%,–
Cc1cc(C)c(-c2n[nH]c3c2C(c2ccccc2F)N(CCO)C3=O)c(O)c1 (stereo not drawn),7.88%,–
O=C(CSc1ccccc1)Nc1ccc(NC(=O)c2ccco2)cc1,3.71%,–
O=C(Nc1ccccc1)c1cc2ccccc2[nH]1,–,11.2 µM (active)
S=C(NCCc1ccccc1)N1CCCCC1,–,11.2 µM (active)
O=c1cc(COc2cccc(C(F)(F)F)c2)nc2sc3c(n12)CCCC3,-3.58%,–
Cc1cccc(CC(=O)N2CC(=O)Nc3ccc(F)cc3C2c2ccccc2)c1 (stereo not drawn),-3.94%,–
CSc1nc2ccc(NC(=O)c3c(F)cccc3F)cc2s1,–,12.6 µM (active)
C/C(Nc1ccc2oc(=O)ccc2c1)=C1/C(=O)CC2[C@@H]1C2(C)C (stereo partly drawn),-1.26%,–
C=Cc1ccc(Cn2c(C(=O)OC)cc3sc(C)cc32)cc1,18.4%,–
CCOC(=O)c1cccc(NC(=O)C(Cc2ccccc2)NS(=O)(=O)c2cccc3nsnc23)c1 (stereo not drawn),-63.8%,–
COc1ccccc1NC(=O)c1oc2ccccc2c1NC(=O)C(C)C,-16.2%,–
CCC(=O)N1CCc2cc(Br)cc(S(=O)(=O)CCC(=O)N3CCN(c4ccc(F)cc4)CC3)c21,10.4%,–

Structure (SMILES),"activity change, positive = activation",Potency
Cc1ccc(C)c(Cn2c(CCCNC(=O)C3CCCCC3)nc3ccccc32)c1,-1.77%,–
Nc1nonc1C(=O)NCCc1ccccc1,-21%,–
COc1ccc(-c2noc(-c3ccc(C)cc3)n2)cc1,–,17.8 µM (active)
COc1ccc(OC)c(/C=C/C(=O)OCC(=O)Nc2ccc3c(c2)OCCO3)c1,-0.868%,–
CN1CCN(c2ccc(NC(=O)c3ccc4c(c3)OCCO4)cc2Cl)CC1,–,14.1 µM (active)
CC(C)Nc1nnc(SCC(=O)c2c[nH]c3ccccc23)s1,-12.7% [at 1.84 µM],–
O=C(Nc1ccccc1)c1ccc2nsnc2c1,14%,–
CCCOc1ccc(C(=O)NCCc2ccccc2)cc1,–,14.1 µM (active)
O=C(Nc1ccc2oc(-c3ccccc3F)nc2c1)c1ccco1,–,11.2 µM (active)
COc1ccc(NC(=O)CNC(=O)Cn2ccc3ccccc3c2=O)c(OC)c1,14.1%,–
Cc1cccc(N2CCN(c3c(CN4CCCC4)c(=O)oc4ccccc34)CC2)c1C,-9.24%,–
CCCCn1cc(S(=O)(=O)c2ccc(OCC)cc2)c(=O)c2cc(OC)c(OC)cc21,7.93%,–
CCOc1cccc(NC(=O)CSc2ncc(-c3ccc(Cl)cc3)[nH]2)c1,-10.3%,–
COc1ccc2c(c1)c(=O)c(C(=O)c1ccccc1)cn2CC(=O)Nc1ccc2c(c1)OCCO2,-7.16%,–
CCOc1ccc(S(=O)(=O)Nc2ccc3oc4c(c3c2)CC(C)CC4)cc1 (stereo not drawn),-8.65%,–
COC(=O)c1cn(-c2ccccc2)nc1-c1cccnc1,-22%,–
COc1ccc(Nc2ncc(C(=O)Nc3cc(C)ccc3OC)c3ccccc23)cc1,3.77%,–
COc1ccc(-c2csc(N3CCN(Cc4ccc5c(c4)OCO5)CC3)n2)cc1,-26%,–
O=c1[nH]c(CCl)nc2cc(-c3ccc(Cl)cc3)sc12,–,7.08 µM (active)
Cc1ccc(SCC(=O)Nc2ncc(C)s2)cc1,-10.3%,–
Cc1ccc(C(=O)NNC(=O)c2cccs2)cc1,75.8%,–
O=C(Nc1ccn(Cc2ccc(F)cc2)n1)c1ccncc1,-62.6%,–
COC(=O)c1sccc1NC(=O)c1csc2c1CCCC2,32.6%,–
CCOc1ccc(N(CC)C(=O)c2cc3c(=O)oc4ccccc4c3s2)cc1,8.87%,–
COc1ccc(OCCCC(=O)NCCc2ccccc2)cc1,-4.84%,–
